Rows were chosen to be rich in hits. Some 0.92% of all compounds tested hit in one or more screens of this group.
Mtb hypoxia inh: reduces hypoxia-regulated biosensor signal in M. tuberculosis. AID 1159583. actives 0.1% (n = 300,000). fluorescence inhibition, % (no concentration beside the values). M. tuberculosis hypoxia-regulated fluorescent reporter, fluorescence; in the data active = fluorescence inhibition mostly above about 23%, no sharp cut-off; inactive = mostly below about 17%
Mtb UGM inh: Mtb UDP-galactopyranose mutase inhibition | P9WIQ1 | purified UGM, fluorescence polarization probe displacement | inhibition, % at 10 µM | actives 0.06% (n = 320,000) | AID 504406; in the data active = inhibition above about 10%, passing the limit was not always enough
Target sequence (P9WIQ1 whole entry, looked up): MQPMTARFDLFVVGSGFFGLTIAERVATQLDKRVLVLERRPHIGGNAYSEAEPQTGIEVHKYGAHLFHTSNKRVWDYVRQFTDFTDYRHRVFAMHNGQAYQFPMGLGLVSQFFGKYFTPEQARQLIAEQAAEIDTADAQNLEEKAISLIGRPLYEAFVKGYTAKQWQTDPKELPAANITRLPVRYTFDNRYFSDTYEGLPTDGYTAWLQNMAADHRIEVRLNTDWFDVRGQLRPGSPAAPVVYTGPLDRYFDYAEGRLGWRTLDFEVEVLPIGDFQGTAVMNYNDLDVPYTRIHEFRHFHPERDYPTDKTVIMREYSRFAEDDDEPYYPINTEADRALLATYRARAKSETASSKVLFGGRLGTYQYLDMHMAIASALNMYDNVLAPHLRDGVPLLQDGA
RecA intein inh: inhibitors of M. tuberculosis RecA intein splicing. cell-free RecA intein splicing, fluorescence. actives 0.75% (n = 290,000). inhibition, % (no concentration beside the values). P9WHJ3. AID 2221; in the data active = inhibition above about 30%;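 note: 0% = vehicle wells and 100% = reference inhibitor control wells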
FadD28 binding: inhibitors of Mycobacterium tuberculosis FadD28 bisubstrate binding; FadD28 bisubstrate probe binding, fluorescence polarization; inhibition, % at 12.5 µM; actives 0.22% (n = 360,000); AID 588549; in the data active = inhibition above about 8.5%, passing the limit was not always enough
Rv3671c inh: inhibitors of M. tuberculosis serine protease Rv3671c; P9WHR9; inhibition, % at 5.96 µM; actives 0.048% (n = 320,000); in the data active = inhibition above about 38%;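 note: extracellular domain of Rv3671c used as enzyme; 0% = enzyme with DMSO and 100% = no enzyme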
The depositor's hits bear a star; x = no result shown.

SMILES	Mtb hypoxia inh	Mtb UGM inh	RecA intein inh	FadD28 binding	Rv3671c inh
O=[N+]([O-])C(/C=C(\Cl)[N+](=O)[O-])=C1N(Cc2ccc(Cl)nc2)CCN1Cc1ccc(Cl)nc1	4.2	0.4	61.5*	-0.3	-1.0
Nc1c(C(=O)Nc2ccccc2F)sc2nc(Cc3ccccc3)cc(C(F)(F)F)c12	-2.7	25.6*	-16.4	-2.3	6.1
COc1ccc(OC)c(N2C(=O)NC(=O)/C(=C/c3ccc([N+](=O)[O-])s3)C2=O)c1	4.1	0.5	4.6	20.7*	-2.1
O=C(CN1C(=O)S/C(=C\c2cc(Cl)c(O)c(Cl)c2)C1=O)Nc1ccccc1	9.8	-0.5	-109.6	75.6*	-9.6
O=C1CCCN1CCCN=c1c([N+](=O)[O-])nn(-c2ccc(Cl)cc2)n1O	45.6*	x	-8.7	-2.6	x
O=S(=O)(NCc1ccccc1)c1ccc(Cl)cc1	5.8	0.3	-2.8	-4.9	0.3
CN(C)c1ccc(C=NNC(=O)c2ccc3c(c2)OCCO3)cc1	-5.1	x	x	x	x
COc1ccc(N=Cc2c(O)n(-c3cccc(C)n3)c(=O)c3ccccc23)c(OC)c1	-4.4	19.6*	-3.0	-1.0	3.0
CCc1ccc(C=Nn2cnnc2)cc1	5.2	x	x	x	x
Brc1ccc(N/N=C(/N=Nc2nn[nH]n2)c2ccccc2)cc1	x	4.4	7.6	13.2*	17.1
CN(CCO)c1ccc(C=NNc2ccc([N+](=O)[O-])cc2S(=O)(=O)Nc2ccccc2C(=O)O)cc1	16.9	3.8	x	31.8*	8.9
COc1cc2[nH]c3c(Cl)ncnc3c2cc1OC	-10.9	-0.4	1.3	-1.6	3.4
Cc1cc(NN=Cc2ccccc2O)c2ccccc2n1	72.5*	x	x	x	x
COc1ccccc1C(CNC(=O)CN1C(=O)NC(C)(c2ccc3ccccc3c2)C1=O)N1CCCC1 (stereo not given)	30.5*	x	x	-2.3	x
CCc1ccc(C(C)=NNC(=O)c2ccc(-n3cnnn3)cc2)cc1	19.5*	x	x	x	x
COc1cccc(C(=O)NCC(=O)NN=C(C)C=Cc2ccccc2)c1	0.4	x	x	x	x
CCOC(=O)CSc1nc2sc3c(c2c(=O)n1C1CCCCC1)CCN(C)C3	12.7	0.8	34.4*	-3.8	-0.5
C/C(=N/NC(=O)c1ccncc1)c1cc2ccc(O)cc2oc1=O	x	41.9*	x	2.2	9.3
O=C1CN(C(=O)COC(=O)CNC(=O)c2ccc(Br)o2)c2ccccc2N1	-19.5	-1.3	3.4	-2.1	0.5
Cc1ccc(NC(=S)NNc2ccc([N+](=O)[O-])cc2S(=O)(=O)Nc2ccccc2C(=O)O)cc1C	11.9	5.6	22.8	0.8	14.9
O=C1c2cc(Br)ccc2N(Cc2ccc(Br)cc2)S(=O)(=O)C1c1cc(Cl)c(Cl)cc1[N+](=O)[O-] (stereo not given)	x	-5.5	x	29.9*	1.8
Cc1ccc(-n2c(C)cc(/C=C3\SC(=O)NC3=O)c2C)cc1	2.6	-3.5	-0.6	2.6	1.1
CC1=NN(c2ccccc2)C(=O)/C1=C/c1ccc(-c2ccc(C)c(C(=O)O)c2)o1	x	2.4	3.5	x	-19.4
COC1=C/C(=C/c2c(N)n3cc(C)sc3nc2=O)C=CC1=O	-7.1	-3.8	11.5	-0.6	-13.8
O=C(NCc1cccnc1)C(=Cc1ccc(-c2ccc(Br)cc2)o1)S(=O)(=O)c1ccccc1	9.8	x	x	x	x
SMILES	Mtb hypoxia inh	Mtb UGM inh	RecA intein inh	FadD28 binding	Rv3671c inh
Cc1ccc2c(c1)C1C(CO2)C(c2ccccc2)[C@]2(C)C(=O)Nc3ccc(Cl)cc3C(=O)N12 (stereo not given in full)	14.2	x	x	x	x
CN1C(=O)/C(=C/c2ccc(N3CCCCCC3)o2)C(=O)NC1=S	44.9*	0.8	-3.3	0.4	-18.0
O=C(O)c1ccc(-n2ncc(Cl)c(Cl)c2=O)cc1	x	x	x	-0.4	x
CC1C(=O)C(C)C(c2cc(Cl)ccc2O)NC1c1cc(Cl)ccc1O (stereo not given)	-6.4	2.1	49.8*	-8.1	-21.9
COc1cccc(C2=CC(=O)CC(c3ccc(Cl)cc3)C2)c1OC (stereo not given)	19.2	x	x	x	x
CN1C(=O)/C(=C\c2ccc(N3CCCCC3)o2)C(=O)NC1=S	x	-1.8	-2.0	-2.8	-9.3
C#CCOCCOCCOCCNc1nc(N2CCN(C(=O)C(CCC(=O)O)n3cc(C(N)CC(C)C)nn3)CC2)nc(N2CCN(C(=O)C(Cc3ccc(O)cc3)n3cc(C(N)CC(C)C)nn3)CC2)n1 (stereo not given)	12.4	x	x	x	x
COC(=O)CSc1nnc([C@H](Cc2ccccc2)NC(=O)OC(C)(C)C)o1	x	0.6	0.4	-2.5	0.1
Cc1ccc2oc(C(=O)Nc3ccc(S(=O)(=O)Nc4onc(C)c4C)cc3)c(C)c2c1	-2.2	4.4	-3.2	-2.5	-5.6
COc1ccc(C2C=CCN(C(=O)C3CCCC3)C(Cc3ccccc3)C(=O)N2Cc2ccc(F)cc2)cc1 (stereo not given)	18.7	x	x	x	x
O=[N+]([O-])c1ccc(-n2cnc3ccccc32)c([N+](=O)[O-])c1	41.6*	-1.5	-0.2	-3.4	-2.6
[O-][n+]1c2ccccc2[n+]([O-])c2cc(O)ccc21	41.8*	3.3	2.0	-1.3	-1.9
O=C1CCCC/C1=C\Nc1ccc(C(=O)O)c(O)c1	x	0.7	-0.9	30.7*	1.7
O=C(O)c1ccccc1NS(=O)(=O)c1ccc(N/N=C/c2cccc(O)c2O)c([N+](=O)[O-])c1	x	x	x	1.7	x
Cn1cc(/C=C2\C(=O)NC(=O)N(c3ccccc3)C2=O)c2ccccc21	x	13.8*	-3.0	0.3	-4.7
CCN(CC)c1ccc(C=NNC(=O)C(O)c2ccccc2)cc1 (stereo not given)	7.3	x	x	x	x
Cc1nccn1-c1c([N+](=O)[O-])c(=O)n(C)c2ccccc12	5.0	1.7	44.8*	-1.3	7.8
CC1CCC(C(C)C)C(OC(=O)Cn2c(COc3ccccc3)[n+](C)c3ccccc32)C1 (stereo not given)	x	0.9	15.3	-9.0	-4.9
CC(=O)c1coc2c1cc(O)c1ccccc12	20.4	0.1	3.8	-1.7	-13.2
CC(=NNS(=O)(=O)c1ccc(C)c([N+](=O)[O-])c1)c1cccs1	-1.9	x	x	x	x
C/C(=N\NC(=O)c1ccccc1Cl)c1c(O)n(C2CCCCC2)c(=O)[nH]c1=O	11.8	1.3	0.9	-0.1	3.4
O=C(O)CC1S/C(=N/N=C/c2ccc(-c3ccc(Cl)cc3[N+](=O)[O-])o2)NC1=O (stereo not given)	x	5.2	70.1*	5.7	-23.3
Cc1cc(N/N=C/c2ccccc2O)c2ccccc2n1	x	1.2	1.2	-8.6	5.3
C/C(=N\NC(=O)c1ccccc1O)c1c(O)n(C2CCCCC2)c(=O)[nH]c1=O	6.6	0.1	15.2	11.6*	4.4
O=C(OCCN1C(=O)c2cccc3c(N4CCOCC4)ccc(c23)C1=O)c1cccc(Cl)c1	-1.6	24.5*	-109.5	x	-22.9
O=C(CSc1nnc(-c2ccccc2Cl)o1)Oc1ccc(Br)cc1	x	1.6	61.1*	-2.4	6.1
CCOC(=O)CC1C(=O)NCCN1C(=O)c1ccc(Cl)cc1 (stereo not given)	-5.5	2.0	-0.5	0.4	2.3
Cc1cccc(N2C(=O)N3C(c4ccc(Br)cc4)C4C(=O)N(C(C)(C)C)C(=O)C4[C@]3(Cc3ccc(Cl)cc3)C2=O)c1 (stereo not given in full)	3.7	x	x	x	x
Cc1ccc(NC(=O)CN2C(=O)S/C(=C/c3ccc(O)c([N+](=O)[O-])c3)C2=O)cc1C	7.8	x	x	31.1*	x
O=c1c(Cl)c(NCCCO)cnn1-c1nc2ccccc2[nH]1	x	-2.9	43.9*	-2.8	-1.6

High-throughput results: PubChem BioAssay, several laboratories
